From PubChem BioAssay
This is one part of a sample in which hits are shown more often than they occur.
IDE exosite inh: exo-site inhibitors of human insulin-degrading enzyme. purified IDE, FL-6b probe fluorescence polarization; stronger effect = lower value. 17,000 tested, 6.3% active. P14735. z-score at 20 µM;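 active = z-score of -3 or lower, meaning strong loss of probe binding signal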;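 note: His-tagged human IDE residues 42-1019 made in E. coli with 30 nM FL-6b probe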
Active calls of the source: *.

How did O=C(c1ccc(F)cc1)N1CC(=O)N2[C@H](C1)[C@H](c1ccc(/C=C/c3ccccc3)cc1)[C@@H]2CO do in these assays?
IDE exosite inh: -2.76

What do the screens show for `O=S(=O)(Cc1ccccc1)N1CCCCN2[C@H](CO)[C@H](c3ccc(-c4cncnc4)cc3)[C@H]2C1`?
IDE exosite inh: 0.629

What do the screens show for `C[C@@H]1CN([C@H](C)CO)C(=O)c2cc(C#Cc3ccccc3)cnc2O[C@@H]1CN(C)C(=O)c1ccccc1`?
IDE exosite inh: -1.81

Results for CS(=O)(=O)N1[C@H](C#N)[C@@H](c2ccccc2)[C@@H]1CO ?
IDE exosite inh: 5.4

Results for CCCC#Cc1ccc([C@H]2[C@H]3CN(C(=O)NC4CCCC4)CC(=O)N3[C@H]2CO)cc1 ?
IDE exosite inh: -0.533

How did COc1ccccc1-c1ccccc1[C@@H]1[C@@H](C#N)N(C(=O)C2CCC2)[C@@H]1CO do in these assays?
IDE exosite inh: 5.1

Results for COc1ccc(-c2ccc([C@H]3[C@@H](CO)N4CCCCN(S(=O)(=O)c5cccs5)C[C@@H]34)cc2)cc1 ?
IDE exosite inh: 4.44

How did N#C[C@H]1[C@@H](c2ccc(C#Cc3ccccc3F)cc2)[C@@H](CO)N1C(=O)C1CCCCC1 do in these assays?
IDE exosite inh: 1.69

How did O=C(NC[C@H]1N[C@H](CO)[C@@H]1c1ccc(-c2ccccc2)cc1)C1CCC1 do in these assays?
IDE exosite inh: -3.51*

How did Cc1cccc(-c2ccc([C@@H]3[C@@H](CO)N4CCCCN(Cc5cncnc5)C[C@H]34)cc2)c1 do in these assays?
IDE exosite inh: -4.56*

How did O=C(Cc1cccnc1)N1CC(=O)N2[C@H](C1)[C@@H](c1ccc(C#CC3CC3)cc1)[C@@H]2CO do in these assays?
IDE exosite inh: -0.419

Results for O=C(Nc1ccccc1)N1CCCCN2[C@H](CO)[C@@H](c3ccc(C#Cc4cccnc4)cc3)[C@H]2C1 ?
IDE exosite inh: 2.07

How did O=C(c1cnccn1)N1CC(=O)N2[C@H](C1)[C@@H](c1ccc(/C=C/c3ccccc3)cc1)[C@@H]2CO do in these assays?
IDE exosite inh: -1.73

How did Cc1cccc(S(=O)(=O)N2CCCCN3[C@@H](CO)[C@@H](c4ccc(-c5cccnc5)cc4)[C@@H]3C2)c1 do in these assays?
IDE exosite inh: -3.26*

How did N#C[C@@H]1[C@@H](c2ccccc2C2=CCCCC2)[C@H](CO)N1C(=O)C1CCOCC1 do in these assays?
IDE exosite inh: 0.408

What do the screens show for `O=C(c1ccc(F)cc1)N1CC(=O)N2[C@@H](CO)[C@H](c3ccc(/C=C/c4ccccc4)cc3)[C@@H]2C1`?
IDE exosite inh: -5.27*

Results for O=C(CC1CC1)N1CC(=O)N2[C@H](CO)[C@@H](c3ccc(C#Cc4ccccc4)cc3)[C@@H]2C1 ?
IDE exosite inh: -7.65*

Results for CCC(=O)N1C[C@H](O)COC[C@H]2O[C@H](CC(=O)NCc3ccc(Oc4ccccc4)cc3)CC[C@@H]21 ?
IDE exosite inh: 0.744

Results for CN(C)C(=O)c1cccc(-c2ccc(C3[C@H]4CNC[C@@H]3N4Cc3nccs3)cc2)c1 (stereo partly drawn) ?
IDE exosite inh: 0.431

How did O=C(c1ccc(F)cc1)N1CCCCN2[C@H](CO)[C@H](c3ccc(C#CC4(O)CCCC4)cc3)[C@@H]2C1 do in these assays?
IDE exosite inh: 1.62

Results for CN1C(=O)c2cc(NS(C)(=O)=O)ccc2OC[C@@H]2O[C@H](CC(=O)NCc3ccccc3)CC[C@@H]21 ?
IDE exosite inh: -2.49

What do the screens show for `N#C[C@@H]1[C@@H](c2ccccc2-c2cccc(F)c2)[C@@H](CO)N1C(=O)C1CCC1`?
IDE exosite inh: -0.0675

Results for C[C@@H]1CCCCO[C@H](CN(C)S(=O)(=O)c2cn(C)cn2)[C@H](C)CN([C@@H](C)CO)C(=O)c2cc(NC(=O)Nc3cccc4ccccc34)ccc2O1 ?
IDE exosite inh: -1.66

What do the screens show for `O=C(NC1CCCC1)N1CC(=O)N2[C@@H](CO)[C@H](c3ccc(-c4ccc(F)cc4)cc3)[C@@H]2C1`?
IDE exosite inh: -0.0295

Results for COCC(=O)N1[C@H](CO)[C@@H](c2ccc(-c3ccccc3OC)cc2)C12CN(C(C)=O)C2 ?
IDE exosite inh: -0.299

What do the screens show for `COc1cccc(-c2ccc([C@H]3[C@@H](CO)N4C(=O)CN(C(=O)C5CCOCC5)C[C@H]34)cc2)c1`?
IDE exosite inh: -8.69*

How did CCCNC(=O)N1CC(=O)N2[C@H](C1)[C@H](c1ccc(-c3cccc(C)c3)cc1)[C@@H]2CO do in these assays?
IDE exosite inh: -14.2*

What do the screens show for `O=C(C[C@@H]1CC[C@H](NC(=O)c2ccc3c(c2)OCO3)[C@@H](CO)O1)NCc1ccc(Oc2ccccc2)cc1`?
IDE exosite inh: 2.93

How did COc1ccc(NC(=O)N2C[C@@H](O)COC[C@H]3O[C@@H](CC(=O)N4CCCCC4)CC[C@@H]32)cc1 do in these assays?
IDE exosite inh: 0.0508

What do the screens show for `O=C(C1CC1)N1CC(=O)N2[C@@H](CO)[C@H](c3ccc(C#Cc4cccc(F)c4)cc3)[C@@H]2C1`?
IDE exosite inh: -5.82*

How did C/C=C/c1ccccc1[C@@H]1[C@H](C#N)N(C(=O)CN2CCOCC2)[C@H]1CO do in these assays?
IDE exosite inh: 0.149

What do the screens show for `CO[C@H]1CN(C)C(=O)c2cc(NC(=O)Nc3cccc(Cl)c3)ccc2OC[C@@H](C)N(C(=O)Nc2c(C)noc2C)C[C@@H]1C`?
IDE exosite inh: 1.36

How did C/C=C/c1ccc([C@H]2[C@@H](CO)N(C(=O)CC)[C@@H]2CNC(=O)CC)cc1 do in these assays?
IDE exosite inh: 0.608

How did COCC(=O)N1[C@H](C#N)[C@H](c2ccc(C#Cc3ccccc3F)cc2)[C@H]1CO do in these assays?
IDE exosite inh: -2.25

How did CC(C)CC#Cc1ccc([C@@H]2[C@H](CO)N3C(=O)CN(C(=O)NC4CCCCC4)C[C@@H]23)cc1 do in these assays?
IDE exosite inh: 1.39

Results for N#C[C@@H]1[C@H](c2ccccc2-c2ccccc2)[C@H](CO)N1C(=O)NC1CCCC1 ?
IDE exosite inh: 4.27

What do the screens show for `O=C(Nc1ccc(F)cc1)N1CC(=O)N2[C@@H](CO)[C@@H](c3ccc(-c4ccc(F)cc4)cc3)[C@@H]2C1`?
IDE exosite inh: 1.19

How did CO[C@H]1CN(C)C(=O)c2cc(NC(=O)CC(F)(F)F)ccc2OC[C@H](C)N(CC2CC2)C[C@H]1C do in these assays?
IDE exosite inh: -0.0435

What do the screens show for `O=C(Cc1ccccc1)N1CC(=O)N2[C@H](C1)[C@H](c1ccc(-c3cccc(F)c3)cc1)[C@@H]2CO`?
IDE exosite inh: 2.56

How did COC(=O)C[C@@H]1CC[C@H]2[C@@H](COC[C@@H](O)CN2S(=O)(=O)c2ccccc2OC)O1 do in these assays?
IDE exosite inh: -0.419

Results for O=C(Nc1ccccc1F)N1CCCCN2[C@H](C1)[C@@H](c1ccc(/C=C/c3ccccc3)cc1)[C@@H]2CO ?
IDE exosite inh: -2.72

Results for N#C[C@H]1[C@H](c2ccc(C#Cc3ccccc3F)cc2)[C@@H](CO)N1C(=O)C1CC1 ?
IDE exosite inh: 3.36

How did C/C=C/c1ccc([C@@H]2[C@@H](CO)N3C(=O)CN(C(=O)c4ccncc4)C[C@@H]23)cc1 do in these assays?
IDE exosite inh: 1.06

How did Cc1ccccc1-c1ccc([C@@H]2[C@H](CO)N3CCCCN(C(=O)CN4CCOCC4)C[C@@H]23)cc1 do in these assays?
IDE exosite inh: -13.7*

How did O=C(c1ccc(F)cc1)N1CC(=O)N2[C@H](CO)[C@@H](c3ccc(/C=C/c4ccccc4)cc3)[C@@H]2C1 do in these assays?
IDE exosite inh: 0.703

What do the screens show for `C[C@@H]1CN([C@@H](C)CO)C(=O)c2cc(NC(=O)Nc3ccc4c(c3)OCO4)ccc2O[C@@H](C)CCCCO[C@@H]1CN(C)C(=O)CCCN(C)C`?
IDE exosite inh: -0.227
